Laboratory results published in PubChem BioAssay (NCATS).
Records with an inconclusive call do not appear. Activity calls are given as the source filed them. Calls follow the shape of the dose curve; as a rule, active = well fitted curve in the direction sought with a large enough effect; inconclusive = small, poorly fitted or top-dose-only effect, or another doubt; inactive = no such curve, though single readings can be large or run the other way.

Test: qHTS Assay for Identifying Gametocytocidal Compounds (AID 743244);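 also: actives lower the fluorescent signal which means gametocytes are killed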
Conditions: P. falciparum 3D7 stage III-V gametocytes, alamarBlue, 72 h; max response: active compounds read low
Procedure, shortened: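 Compounds are pinned into medium, gametocytes (stage III–V, 3D7, 20,000 cells/well) added, and plates held 72 h at 37 °C in 5% CO2. AlamarBlue follows for 24 h before fluorescence reading.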
% is scaled to controls: 0 for no effect and ±100 for the full control effect.

| Structure (SMILES) | max response |
| --- | --- |
| O=C1c2ccccc2C(=O)C1c1ccc(Br)cc1 | -7.34% (inactive) |
| COc1nccnc1NS(=O)(=O)c1ccc(N)cc1 | -9.73% (inactive) |
| CN/C(=C\[N+](=O)[O-])NCCSCc1csc(CN(C)C)n1 | 18.9% (inactive) |
| NS(=O)(=O)c1cc(C2(O)NC(=O)c3ccccc32)ccc1Cl (configuration not stated) | 0.268% (inactive) |
| COC(=O)c1ccccc1C(=O)c1ccc(OCCN2CCCCC2)cc1 | -9.15% (inactive) |
| O=C(O)c1ccc(OCCCOc2ccc(C(=O)O)cc2)cc1 | 1.74% (inactive) |
| CCS(=O)(=O)CCn1c([N+](=O)[O-])cnc1C | 9.95% (inactive) |
| O=C(O)CCC(=O)O | 4.69% (inactive) |
| OCCN1C[C@H](O)[C@@H](O)[C@H](O)[C@H]1CO | 4.21% (inactive) |
| Cc1ccc(S(=O)(=O)NC(=O)NC2CCCCCCC2)cc1 | 5.01% (inactive) |
| CCN[C@H]1CN(CCCOC)S(=O)(=O)c2sc(S(N)(=O)=O)cc21 | 21.3% (inactive) |
| COc1ccccc1Oc1c(NS(=O)(=O)c2ccc(C(C)(C)C)cc2)nc(-c2ncccn2)nc1OCCO | -3.79% (inactive) |
| CC(=O)N[C@@H](CC(C)C)C(=O)O | -15.3% (inactive) |
| Cc1cccc(C(=O)O)c1O | 2.78% (inactive) |
| CC(CSC(=O)c1ccccc1)C(=O)N1C[C@@H](Sc2ccccc2)C[C@H]1C(=O)O (some centres not stated) | 2.09% (inactive) |
| NC(N)=NCCN1CCCCCCC1 | 21% (inactive) |
| Cc1ccccc1N=Nc1ccc(N=Nc2c(O)ccc3ccccc23)c(C)c1 | 7.02% (inactive) |
| NC(=O)NC1NC(=O)NC1=O (configuration not stated) | -4.09% (inactive) |
| CCCNC(C)C(=O)Nc1c(C)csc1C(=O)OC (configuration not stated) | 7.96% (inactive) |

| Structure (SMILES) | max response |
| --- | --- |
| CCOc1ccc(C(=O)OCCN(CC)CC)cc1 | 4.91% (inactive) |
| O=C(O)Cc1ccc(CCNS(=O)(=O)c2ccc(Cl)cc2)cc1 | 23.5% (inactive) |
| C[N+](C)(C)CC[N+]1(C)Cc2c(Cl)c(Cl)c(Cl)c(Cl)c2C1 | -6.87% (inactive) |
| CCCCC1(COC(=O)CCC(=O)O)C(=O)N(c2ccccc2)N(c2ccccc2)C1=O | 1.1% (inactive) |
| CCCOC(=O)c1ccc(N)cc1 | -6.49% (inactive) |
| CCCCCCCCCCCCCCCCN | 6.4% (inactive) |
| C/C=C/C(=O)N(CC)c1ccccc1C | 21.1% (inactive) |
| O=C(Cn1ccnc1[N+](=O)[O-])NCc1ccccc1 | -2.89% (inactive) |
| NC(=O)CC[C@@H](N)C(=O)O | -2.82% (inactive) |
| C[N+](C)(C)CC(O)CC(=O)[O-] (configuration not stated) | -7.85% (inactive) |
| CC(CN(C)C)C(C)(O)Cc1ccc(Cl)cc1 (configuration not stated) | -5.22% (inactive) |
| COC(=O)c1cccnc1 | 29% (inactive) |
| C=CCOc1ccccc1OCC(O)CNC(C)C (configuration not stated) | 5.69% (inactive) |
| O=C(O)Cn1c(C(=O)Nc2nc(-c3ccccc3Cl)cs2)cc2ccccc21 | 1.71% (inactive) |
| CC(=O)NCc1c(I)c(NC(C)=O)c(I)c(C(=O)O)c1I | 12.1% (inactive) |
| Cc1cc(OI)c(C(C)C)cc1-c1cc(C(C)C)c(OI)cc1C | 3.81% (inactive) |
| O=c1[nH]c(=O)n([C@H]2C[C@H](O)[C@@H](CO)O2)cc1I | 3.28% (inactive) |
| C/C=C1\[C@H]2C=C(C)C[C@]1(N)c1ccc(=O)[nH]c1C2 | 2.62% (inactive) |
